The list is not random: actives were taken first. Their share in the collection is about 6.9%.
HCV NS3h FP: HCV NS3 helicase inhibitors, primary screen, biochemical, fluorescence polarization, ChemBridge library; Hepatitis C virus NS3 helicase; NS3h Cy5-dT15 DNA binding; inhibition, % at 100 µM; actives 1.6% (n = 16,000); AID 687043, 2013;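 active = inhibition above the average over every tested compound plus 3 SD, cut at about 40% in these data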
Cy5 interf NS3h: Cy5 fluorescence quenchers or enhancers, artefact control for HCV NS3 helicase inhibitor project, biochemical, ChemBridge library, Cy5 readout; AID 720488, 2013; actives 6% (n = 16,000); Cy5-dT15 DNA with NS3h, fluorescence interference; actives lie on both sides; signal over control mean, under 1 quenches; fluorescence interference ratio at 100 µM;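 active = compound fluorescence over control fluorescence at most 0.8, a quencher, or at least a set upper limit, an enhancer; inactive = ratio between 0.8 and the set upper limit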
Of the large screens only hits and unclear results are named; the others gave an inactive call.

CCOC(=O)c1[nH]cnc1C(=O)N1CCOCC1	none
CCOC(=O)CSc1nc(-c2ccccc2)c(-c2ccccc2)o1	none
O=C(CC1(O)C(=O)Nc2ccccc21)c1ccco1 (stereo unspecified)	Cy5 interf NS3h 0.78
COc1ccccc1CNC(=O)c1ccc(CN(c2ccccc2)S(C)(=O)=O)cc1	none
O=C(Nc1ccc(S(=O)(=O)Nc2nccs2)cc1)c1ccc2ccccc2c1	none
Cc1ccc(C(=O)NCCN(C)C)cc1	none
O=[N+]([O-])c1cccc(N=Cc2ccc[nH]2)c1	Cy5 interf NS3h 0.68
COc1ccc(/C=C/C(=O)Nc2ccccc2O)cc1	none
O=C(Cc1ccccc1)Nc1ccc2oc(-c3ccc(Cl)cc3Cl)nc2c1	Cy5 interf NS3h 1.3
COc1ccc(N(CC(=O)Nc2ccc(C)c(C)c2)S(C)(=O)=O)cc1	Cy5 interf NS3h 1.2
COc1cccc(C2C(C(=O)Nc3ccccc3)=C(C)N=c3s/c(=C\c4ccc5c(c4)OCO5)c(=O)n32)c1 (stereo unspecified)	none
Cc1ccc(OCC(=O)NC2C3CC4CC(C3)CC2C4)c(Br)c1 (stereo unspecified)	none
CC(=O)N=C1SC2CS(=O)(=O)CC2N1c1c(Cl)cccc1Cl (stereo unspecified)	Cy5 interf NS3h 1.3
CCOC(=O)c1c(NC(=O)Cn2cnc([N+](=O)[O-])n2)sc2c1CCC2	Cy5 interf NS3h 0.57
O=C(NC(=S)Nc1cccc(Cl)c1)c1ccco1	none
c1ccc(NC2=Nc3cccc4cccc2c34)cc1	Cy5 interf NS3h 0.59
O=C(CSc1nc2ccccc2[nH]1)Nc1ccc(/C=C/c2ccccc2)cc1	none
COc1cc(/C=C2/SC(=S)NC2=O)ccc1OS(=O)(=O)c1ccccc1[N+](=O)[O-]	Cy5 interf NS3h 1.3
COc1cc(/C=C2\SC(N)=NC2=O)c([N+](=O)[O-])cc1OC	Cy5 interf NS3h 0.77
COc1c(Cl)cc(C(=O)Nc2cccc(C(F)(F)F)c2)cc1Cl	Cy5 interf NS3h 0.53
O=C(NCC1(c2ccccc2)CCCC1)c1cccc(Cl)c1	none
Cc1c(Br)c(C(F)(F)F)nn1CC(=O)N(C)c1ccccc1	Cy5 interf NS3h 0.55
Nc1ncc(Cc2ccccc2[N+](=O)[O-])s1	none
CC(=O)Nc1ccc(Oc2ccc(C(=O)O)c(C(=O)O)c2)cc1	none
COc1ccc(/C=C/C(=O)c2ccc(Cl)cc2)c(OC)c1	none
COc1ccc(C(=O)/C=C/Nc2ccc(Cl)cc2[N+](=O)[O-])cc1OC	Cy5 interf NS3h 0.22
O=C1NC(=O)N(c2ccc(Cl)cc2)C(=O)/C1=C/c1cccs1	none
O=C(Nc1ccc2oc(-c3ccncc3)nc2c1)c1ccccn1	Cy5 interf NS3h 1.2
O=C1C(=O)N(Cc2ccc(F)cc2)c2ccc(Br)cc21	none
CCOc1ccc(C(=O)Nc2ccc(C)cc2[N+](=O)[O-])cc1Cl	none
Cc1nn(-c2ccccc2)c(C)c1-c1cccc([N+](=O)[O-])c1	none
O=C(NC(=S)Nc1ccc(Cl)c(-c2nc3ccccc3o2)c1)c1ccco1	Cy5 interf NS3h 1.2
CCOc1cc(/C=C2\SC(=S)N(CC(C)C)C2=O)ccc1O	Cy5 interf NS3h 0.78
CCOC(=O)C(CCOc1cc(C)cc(C)c1C)C(=O)OCC	none
CCN1C(=O)/C(=C\c2cc(Br)ccc2OCc2ccccc2)SC1=S	none
Cc1[nH]n(-c2ccccc2)c(=O)c1C=C1C=Nc2ccccc21	none
CCOC(=O)c1ccccc1NC(=O)CN(c1ccccc1OC)S(=O)(=O)c1ccccc1	none
O=[N+]([O-])c1cccc(S(=O)(=O)Nc2ccc(O)c(Cl)c2)c1	none
Cc1cc(OCC(=O)Nc2ccccc2[N+](=O)[O-])cc(C)c1Cl	Cy5 interf NS3h 0.73
CCOc1cc(/C=C2/SC(=S)N(CC)C2=O)ccc1OCc1ccccc1	none
COc1cc(/C=C2/SC(=S)N(CC(=O)Nc3cccc(C(=O)O)c3)C2=O)cc(OC)c1OC	none
CCCN1C(=O)c2ccccc2NC1c1cccc(F)c1 (stereo unspecified)	none
O=C(Cc1ccc(Cl)cc1)Nc1ccc(Cl)cn1	none
O=C(O)c1cccc2c(Br)ccc(C(=O)O)c12	Cy5 interf NS3h 0.68
O=C(O)CN1C(=O)c2cccc3c(Br)ccc1c23	none
Cc1ccc(N(Cc2ccc(C(=O)NCCSc3ccc(Cl)cc3)cc2)S(C)(=O)=O)cc1C	none
COc1ccc(OC)c(CN2CCN(Cc3ccc(OC)c(Br)c3)CC2)c1	none
COc1cc(/C=N\n2c(C)nnc2C)ccc1O	none
COC(=O)/C(=C/c1ccccc1)C(C)=O	none
CCN(CC)c1ccc(C=Nc2ccc(S(N)(=O)=O)cc2)c(O)c1	none
COC(=O)c1ccc(-c2ccc(/C=N/Nc3ccc([N+](=O)[O-])cn3)o2)cc1	none
O=C1NC(=S)N(c2ccccc2)C(=O)/C1=C/c1ccc(-c2ccc(C(=O)O)cc2)o1	none
Nc1ccc(Nc2nc(-c3ccc(Br)cc3)cs2)cc1	Cy5 interf NS3h 0.78
NCCCNc1ccccc1[N+](=O)[O-]	none
O=[N+]([O-])c1ccc2c(c1)C1C=CCC1C(c1cccc(Cl)c1Cl)N2 (stereo unspecified)	none
Cc1ccc2nsnc2c1NC(=O)c1cccc2ccccc12	none
CC(=O)Oc1ccc(C(=O)Nc2cccc(C(=O)NCC(C)C)c2)cc1	none
CCCC(=O)Nc1cc(OC)ccc1OC	Cy5 interf NS3h 0.74
COc1ccc(N2C(=O)/C(=C3/C(=O)N(Cc4ccccc4F)c4ccccc43)SC2=S)cc1	Cy5 interf NS3h 1.2
COc1c(Cl)cc(C(=O)Nc2ccc3oc(-c4ccccc4)nc3c2)cc1Cl	none
O=C1NC(=S)S/C1=C/c1ccc(OCc2cccc(C(=O)O)c2)cc1	HCV NS3h FP 46
Cc1cccc(C(=O)O)c1NC(=O)c1cccc([N+](=O)[O-])c1	none
O=C(Cc1ccc(Cl)cc1)Nc1cccnc1	Cy5 interf NS3h 0.71
CCOc1cc(/C=C2\SC(=S)N(C(C)C)C2=O)ccc1O	none
O=C(Nc1ccc(-c2ccc([N+](=O)[O-])cc2)cc1)c1cccs1	none
O=C1OC(/C=C/c2ccccc2)=NC/1=C/c1ccccc1	Cy5 interf NS3h 0.78
CCC(=O)Nc1cccc2c1C(=O)c1ccccc1C2=O	none
COc1ccc(CCN2C(=O)/C(=C/c3ccc(C)cc3)SC2=S)cc1OC	none
Cc1ccc(-n2nc3cc(C)c(NC(=O)c4ccccc4I)cc3n2)cc1	none
Nc1nonc1-n1nnc(CN2CCOCC2)c1CN1CCOCC1	none
Cc1ccc(/C=N\NC(=O)c2ccccc2C)cc1	Cy5 interf NS3h 0.79
O=C(CSc1nnc(-c2ccc(Cl)cc2Cl)o1)Nc1ccccc1	none
CC(=O)c1ccc(NC(=O)c2ccccc2C)cc1	none
CN(c1ccccc1)c1ccc(C=C2C(=O)NC(=O)NC2=O)cc1	HCV NS3h FP 46
CCOC(=O)c1c(NC(=O)CSc2ncnc3sc4c(c23)CCCC4)sc2c1CCCC2	none
O=C(N/N=C\c1ccccc1O)/C(=C\c1ccc2c(c1)OCO2)NC(=O)c1ccccc1	none
CC(Oc1ccc(Cl)cc1Cl)C(=O)NCCN(C)C (stereo unspecified)	Cy5 interf NS3h 0.71
O=C(O)c1cccc(C(=O)O)c1N(c1ccccc1)c1ccccc1	none
COC(=O)C1=C(O)/C(=C/c2cc(C)n(-c3cc(Cl)ccc3Cl)c2C)N=C1C	none

Bioassay records from PubChem.
